Source: PubChem (National Center for Advancing Translational Sciences (NCATS))
Sampled rows, rich in hits. Any-hit rate of the full collection: about 19%.
ELG1 repair inh = qHTS screen for small molecules that inhibit ELG1-dependent DNA repair in human embryonic kidney (HEK293T) cells expressing luciferase-tagged ELG1; HEK293T ELG1-luciferase reporter, luminescence, 16 h; DNA damage induced by 5-fluorouridine; hit rate 2.3% among 330,000; Potency, µM (top dose mostly 46.1 µM), for inactives: at the top dose activity change, negative = inhibition, hits mostly inhibitors; AID 504467, 2011; further: potency means the concentration at half of the fitted maximal effect; nearly all actives have a fitted effect of over 55% in size
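HEK293T cells expressing luciferase-tagged ELG1 (2,000/well) received 5-Fluorouridine plus compound or DMSO for 16 hr at 37 °C. Luciferase was read by ONE-Glo luminescence after 30 min at room temperature.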
TDP1 inh = qHTS Assay for Inhibitors of Tyrosyl-DNA Phosphodiesterase (TDP1). recombinant TDP1, AlphaScreen DNA substrate cleavage. Potency, µM (series often up to 130 µM), for inactives: at the top dose activity change, negative = inhibition, hits mostly inhibitors. hit rate 0.28% among 350,000. AID 485290, 2010; further: potency means the concentration at half of the fitted maximal effect; nearly all actives have a fitted effect of over 40% in size
Target sequence (Q9NUW8 whole entry, looked up): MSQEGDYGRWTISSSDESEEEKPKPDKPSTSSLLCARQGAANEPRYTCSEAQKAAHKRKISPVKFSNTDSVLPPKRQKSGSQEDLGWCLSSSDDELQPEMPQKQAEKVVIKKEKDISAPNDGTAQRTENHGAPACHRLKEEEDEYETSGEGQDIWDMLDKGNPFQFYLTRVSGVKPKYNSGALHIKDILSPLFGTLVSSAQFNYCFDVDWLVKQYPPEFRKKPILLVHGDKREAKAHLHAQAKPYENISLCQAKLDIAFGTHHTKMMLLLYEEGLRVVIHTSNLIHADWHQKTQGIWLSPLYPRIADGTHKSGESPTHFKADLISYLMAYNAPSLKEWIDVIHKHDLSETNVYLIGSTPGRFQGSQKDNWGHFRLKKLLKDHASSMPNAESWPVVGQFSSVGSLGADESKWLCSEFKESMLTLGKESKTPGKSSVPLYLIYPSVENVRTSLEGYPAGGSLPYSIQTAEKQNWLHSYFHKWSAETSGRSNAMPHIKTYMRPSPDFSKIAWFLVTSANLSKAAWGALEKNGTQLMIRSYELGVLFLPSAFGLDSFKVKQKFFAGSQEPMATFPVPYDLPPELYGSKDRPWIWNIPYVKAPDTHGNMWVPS
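Recombinant E. coli-expressed Tdp1 (1 nM) preincubated with compound 15 min at RT, then 5'-biotin/3'-phosphotyrosine-FITC DNA substrate (15 nM) added for 5 min. AlphaScreen beads (10 ug/ml) added, 10 min RT; tyrosine-FITC cleavage read as signal loss.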
IL-1B inflam inh = qHTS for Inhibitors of Inflammasome Signaling: IL-1-beta AlphaLISA Primary Screen; THP-1 LPS/ATP IL-1B secretion, AlphaLISA, 16 h; stronger effect = lower value; activity change, % at 57.5 µM; hit rate 4.7% among 360,000; AID 743279, 2014; in the data active means activity change below about -50%; inconclusive means mostly about -30% to -49%
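Secreted IL-1B measured by AlphaLISA bead assay after 16 h compound exposure of THP-1 cells; compounds (final up to 57.5 uM) added 1 h before LPS (250 ng/mL) and ATP (1.25 mM) stimulation; lower signal means less secretion.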
TDP1 cell noCPT = qHTS for Inhibitors of human tyrosyl-DNA phosphodiesterase 1 (TDP1): qHTS in cells in absence of CPT; DT40 Tdp1-/- hTDP1 cells, no CPT, ATP luminescence, 48 h; Potency, µM (doses to about 46.2 µM), inactives show top-dose activity change, negative = growth inhibition, usual class: inhibitors; hit rate 15% among 420,000; further: potency means the concentration at half of the fitted maximal effect; nearly all actives have a fitted effect of over 55% in size
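No-CPT arm: Tdp1-/-;hTDP1 DT40 cells (400/well) plus compounds, incubated ≥48 hr at 37 °C. Readout CellTiter-Glo luminescence.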
Giardia kill = Small Molecules that selectively kill Giardia lamblia: qHTS; activity change, % at 7.66 µM, hits read low; Giardia lamblia trophozoite viability; hit rate 0.15% among 340,000; in the data active means activity change below about -80%; inconclusive means between about -30% and that limit;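 further: parasites exposed to compound for two days anaerobically before the ATP read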
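Luminescence from cellular ATP indicates surviving trophozoites (100 cells/well) following 48 hrs anaerobic compound treatment at 37 deg C; signal develops 15-30 min at room temperature.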
DT40 TDP1 CPT = qHTS for Inhibitors of human tyrosyl-DNA phosphodiesterase 1 (TDP1): qHTS in cells in presence of CPT; Potency, µM (top dose mostly 46.2 µM), for inactives: top-dose activity change, negative = growth inhibition, hits mostly inhibitors; chicken DT40 Tdp1-/-;hTDP1 cells + 20 nM CPT, ATP luminescence, 48 h; hit rate 12% among 420,000; AID 686979, 2013; further: potency means the concentration at half of the fitted maximal effect; nearly all actives have a fitted effect of over 55% in size
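Cell growth measured by CellTiter-Glo luminescence after a minimum 48 h, 37 C compound exposure with 20 nM CPT in Tdp1-knockout DT40 cells stably expressing hTDP1, seeded 400/well; qHTS titration format.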
* = called active by the depositor; ? = inconclusive; . = no result given; [ ] = remark or other dose. Unless noted, the call rests on the fitted dose curve; in most records, active means well fitted curve in the direction sought with a large enough effect; inconclusive means small, poorly fitted or top-dose-only effect, or another doubt; inactive means no such curve, though single readings can be large; an effect the other way counts as inactive or inconclusive. On the % scale 0 is the no-effect control and ±100 the full control effect.

SMILES | ELG1 repair inh | TDP1 inh | IL-1B inflam inh | TDP1 cell noCPT | Giardia kill | DT40 TDP1 CPT
CC(Nc1ncnc2nc[nH]c12)c1ccccc1 (stereo not given) | -0.5% | 7.9% | 9.9 | 13µM* | 8.9 | 16.4µM*
CN(C)CCCN(C(=O)CCOc1ccccc1)c1nc2c(F)cccc2s1 | 12.8% | 3.5% | -60.1* | 4.61µM* | -9.4 | 5.8µM*
CCn1c(CSc2nnc(C)n2-c2ccccc2)nc2cc(S(=O)(=O)N(C)C)ccc21 | -0.2% | 2.0% | 16.9 | -3.8% | 22.0 | -12.1%
CCc1ccc(NC(=O)c2ccc3c(O)c(S(=O)(=O)c4ccccc4)c(=O)[nH]c3c2)cc1 | . | -5.1% | . | -10.8% | . | 0.9%
CCOc1ncccc1C(=O)OCC(=O)c1cccs1 | 5.3% | -1.0% | 12.1 | -9.8% | -10.5 | -26.1%
CCCSc1nc(N)c2c3c(sc2n1)CN(C)CC3 | ? | -1.0% | -17.3 | 23.1µM* | 0.3 | -25.8%
Cc1ccc(NC(=O)CSc2nc3ccccc3nc2N2CCOCC2)c(C)c1 | -1.9% | . | -13.0 | ? | -16.1 | -16.7%
CC(=O)Nc1ccc(NC(=O)c2ccc(C3SCC(=O)N3CCc3ccccc3)cc2)cc1 (stereo not given) | 23.1µM* | 3.5% | -4.6 | -24.2% | -11.2 | -16.3%
CN(c1nc2c(c(=O)n(C)c(=O)n2C)n1CC(=O)c1ccccc1)C1CCCCC1 | ? | 6.2% | -1.1 | 23.1µM* | -3.8 | ?
Cc1cccc(C(=O)N[C@H](C(=O)Nc2nc3ccc(S(C)(=O)=O)cc3s2)C(C)C)c1 | 1.3% | 8.1% | ? | ? | 4.7 | ?
CCCCCCOc1ccc(/C(N)=N/O)cc1 | ? | 2.9% | 0.2 | 20.6µM* | 4.3 | 16.4µM*
CN1CCN(c2ccc(CNC(=O)C3(C)Cc4c(-c5ccccc5)ccnc4O3)cc2)CC1 (stereo not given) | . | . | -22.0 | 20.6µM* | . | 25.9µM*
Cc1ccc(NC(=O)CSc2n[nH]c(=O)n2C2CC2)cc1S(=O)(=O)N1CCOCC1 | -5.7% | 0.0% | 12.4 | -25.8% | 2.2 | ?
Cc1ccc(CNc2ccc(-c3nc(-c4ccccn4)no3)cc2[N+](=O)[O-])cc1 | . | 5.7% | . | ? | . | ?
CCOc1ccc(S(=O)(=O)N2CCC(C(=O)Nc3cc(S(C)(=O)=O)ccc3Cl)CC2)cc1 | 0.4% | 0.5% | -19.5 | ? | -12.4 | ?
COc1cc(NC(=O)CCCNC(=O)c2ccc(Cl)cc2)cc(OC)c1OC | 19.5% | . | 25.4 | -22.2% | -1.3 | -14.4%
Cc1sc(C2C(C#N)=C(N)N(c3ccc(Cl)cc3)C3=C2C(=O)CCC3)cc1CN1CCOCC1 (stereo not given) | . | 4.7% | . | ? | . | ?
CCc1ccccc1NC(=O)c1ccc2c(c1)N(Cc1cc(C)ccc1C)C(=O)c1ccccc1S2(=O)=O | . | 6.4% | . | . | . | .
Cc1csc(NC(C)c2nc3cc(C(F)(F)F)ccc3n2CCOCCO)n1 (stereo not given) | . | . | 8.1 | -22.6% | -8.0 | ?
COC(=O)c1ccccc1Oc1nc(Cl)cc(OC)n1 | 8.4% | 0.0% | 19.3 | 25.9µM* | -2.3 | 18.4µM*
CCOc1cccc(C(=O)Nc2cccc(-c3nc4ncccc4o3)c2C)c1 | ? | 9.1% | -63.3* | ? | 12.9 | -8.4%
COc1cc(C(=O)NC(C)c2cccc3ccccc23)cc(OC)c1OC (stereo not given) | -7.4% | 4.0% | -56.7* | 20.6µM* | 1.1 | ?
CCOc1cc(OCC)cc(C(=O)N2CCC[C@H]2C(=O)N2CCC[C@H]2C(=O)NCc2cccc(OC)c2)c1 | . | . | 33.4 | ? | . | -26.0%
C[C@H](CO)N1C[C@H](C)[C@@H](CN(C)Cc2ccc(-c3ccccc3)cc2)Oc2c(NC(=O)Cc3ccccc3)cccc2C1=O | ? | 5.8% | -23.5 | 23.1µM* | -7.8 | ?
CC(C)(C)NC(=O)C(c1ccc(O)cc1)N(C(=O)Cn1nnc(-c2ccc(F)cc2)n1)c1ccccc1F (stereo not given) | -0.4% | 5.1% | ? | 16.4µM* | -1.9 | ?
SMILES | ELG1 repair inh | TDP1 inh | IL-1B inflam inh | TDP1 cell noCPT | Giardia kill | DT40 TDP1 CPT
CCn1cc(C(=O)NCCC(=O)NC(C)C)c(=O)c2cc3c(cc21)OCO3 | 13.9% | . | 4.6 | 23.3% | 1.7 | -26.3%
COc1ccc(CNC(=O)COc2ccc(Br)c(C)c2)cc1 | 0.0% | . | 0.3 | 15.7% | 20.9 | -3.6%
Cc1ccc(C(C)C)c(OCC(=O)NNC(=O)Cc2ccc(S(=O)(=O)N3CCOCC3)s2)c1 | 0.0% | 0.2% | 17.9 | -1.7% | 11.4 | 5.6%
CCOc1ccc(-c2cc3c(=O)n(Cc4nc(-c5ccc(OC(C)C)cc5)oc4C)ccn3n2)cc1Cl | . | 0.0% | . | 0.6% | . | -7.7%
N=c1ccn(Cc2c(Cl)cccc2Cl)cc1 | 11.6µM* | 5.6% | -12.9 | 0.651µM* | -2.6 | 1.3µM*
CCCCN(CCCC)S(=O)(=O)c1ccc(NC(=O)c2cccs2)cc1 | 23.1µM* | -0.7% | -84.9* | 20.6µM* | -4.9 | 25.9µM*
COc1cccc(/C=N/N2CCN(C3c4ccccc4-c4ccccc43)CC2)c1O | ? | 6.0% | -6.4 | 16.4µM* | -25.3 | ?
OCCC#Cc1ccc(CN2CCN(CCc3ccccc3)C(CCO)C2)cc1 (stereo not given) | -2.8% | . | 6.9 | -1.9% | 25.9 | 3.7%
CCn1c(=O)c(CCC(=O)N2CCN(c3ccccn3)CC2)c(C)c2c(C)nn(-c3ccccc3)c21 | 16.4µM* | 10.1% | 0.0 | 20.6µM* | -14.2 | 16.4µM*
CCCc1cc(=O)oc2cc(C)cc(OCC(=O)Nc3ccc(S(N)(=O)=O)cc3)c12 | ? | 3.7% | 12.8 | -28.2% | -11.3 | -15.8%
Cc1ccc(C(C)C)c(OCCCn2ccnc2C)c1 | -11.2% | . | -16.0 | 29.1µM* | -0.5 | 16.4µM*
COc1ccc(NC(=O)N2CCc3c(sc4c3CCCC4)C2c2ccccc2OC)cc1 (stereo not given) | . | 0.0% | . | 13µM* | . | 16.4µM*
O=C(COc1ccc(F)cc1)Nc1ccc2nc(SCc3ccccc3)sc2c1 | . | 2.6% | . | ? | . | ?
COc1cccc([C@@H]2Oc3ccc(Br)cc3C[C@H]2OC(=O)NCCc2ccc(OC)c(OC)c2)c1 | . | 6.9% | . | . | . | .
COCCNc1nc(NCCN2CCNC2=O)c2sc(-c3ccccc3)cc2n1 | . | . | . | 20.6µM* | . | 25.9µM*
